Measured values reported in the supplement of paper PMC6763611.

Tested on: Plasmodium falciparum NF54
Assay: growth inhibition relative to untreated control; higher = more inhibition
Details: 72 h
Method in brief: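 Two media were used: minimal RPMI, and minimal RPMI carrying the chorismate end-products folate, pABA, pHBA, tyrosine, phenylalanine and tryptophan at 2.2 μM, 7.3 μM, 7.3 μM, 111 μM and 90 μM for the first five. In these media, P. falciparum NF54 ring stages (1% hematocrit, 1% parasitemia, 100 μL/well) were exposed in dark 96-well half-area plates to a single 5 μM or 1 μM test-compound dose for 72 h at 37 °C. Growth inhibition was then assessed with SYBR Green against untreated wells, subtracting background from uninfected erythrocytes.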

[1] = 1 µM, MM + chorismate end-products (CM screening medium)
[2] = 5 µM, MM + chorismate end-products (CM screening medium)

CN1CCN(S(=O)(=O)c2ccc(-c3ccc4c(Nc5ccc6nn[nH]c6c5)ccnc4c3)cc2)CC1
growth inhibition [1]: 89.7%
growth inhibition (1 µM, minimal medium (MM)): > 100%
growth inhibition [2]: 92.9%
growth inhibition (5 µM, minimal medium (MM)): 95.1%

CNc1nnc(Sc2cnn(-c3ccccc3)c(=O)c2Cl)s1
growth inhibition [1]: 27%
growth inhibition (1 µM, minimal medium (MM)): 16.6%
growth inhibition [2]: 79.8%
growth inhibition (5 µM, minimal medium (MM)): 62.1%

CC(C)NCC(=O)Nc1cccc(C(=O)Nc2cccc(C(F)(F)F)c2)c1
growth inhibition [1]: 72.4%
growth inhibition (1 µM, minimal medium (MM)): 83.1%
growth inhibition [2]: 89.3%
growth inhibition (5 µM, minimal medium (MM)): 97.4%

FC(F)(F)c1cc(NCCc2ccccc2)nc(-c2ccccn2)n1
growth inhibition [1]: 37.2%
growth inhibition (1 µM, minimal medium (MM)): 0.647%
growth inhibition [2]: 0.0785%
growth inhibition (5 µM, minimal medium (MM)): < 0%

CCOc1ccc2cc(-c3nn(C(C)(C)C)c(N)c3C(N)=O)cnc2c1
growth inhibition [1]: 11%
growth inhibition (1 µM, minimal medium (MM)): 18.1%
growth inhibition [2]: 3.3%
growth inhibition (5 µM, minimal medium (MM)): < 0%

COc1cccc(NC(=O)c2c(NC(=O)c3cccnc3)sc3c2CCC3)c1
growth inhibition [1]: 47.5%
growth inhibition (1 µM, minimal medium (MM)): 9.66%
growth inhibition [2]: 53.5%
growth inhibition (5 µM, minimal medium (MM)): 8.07%

COc1ccc2nccc(NC(=O)C3CCN(CCc4ccc(Cl)cc4)CC3)c2n1
growth inhibition [1]: 33.1%
growth inhibition (1 µM, minimal medium (MM)): 30.5%
growth inhibition [2]: 42.1%
growth inhibition (5 µM, minimal medium (MM)): 42.2%

Nc1ncc(-c2cn[nH]c2)cc1-c1nc2cc(Cl)cnc2[nH]1
growth inhibition [1]: 97%
growth inhibition (1 µM, minimal medium (MM)): 97%
growth inhibition [2]: > 100%
growth inhibition (5 µM, minimal medium (MM)): 94.3%

C[C@H](c1ccc2c(c1)CCCC2)N(C)c1ncc2c(N)nc(N)nc2n1
growth inhibition [1]: 8.99%
growth inhibition (1 µM, minimal medium (MM)): 2.84%
growth inhibition [2]: 36%
growth inhibition (5 µM, minimal medium (MM)): 15.3%

COC(=O)C1=C(C)NC(C)=C(C(=O)OC(C)C)C1c1cccc2nonc12 (stereo not drawn)
growth inhibition [1]: 42%
growth inhibition (1 µM, minimal medium (MM)): 24.4%
growth inhibition [2]: 28.3%
growth inhibition (5 µM, minimal medium (MM)): 18.7%

Cc1ccc2nc(Cl)c(CNCc3cccs3)cc2c1
growth inhibition [1]: 49.9%
growth inhibition (1 µM, minimal medium (MM)): 31.9%
growth inhibition [2]: < 0%
growth inhibition (5 µM, minimal medium (MM)): < 0%

Nc1nc(N)c2c3c(sc2n1)CN(Cc1ccccc1)CC3
growth inhibition [1]: 55.2%
growth inhibition (1 µM, minimal medium (MM)): 96.8%
growth inhibition [2]: 60.8%
growth inhibition (5 µM, minimal medium (MM)): 91.9%
